Screens: PubChem, several laboratories
This excerpt belongs to a sample that is enriched for hits.
HDAC3 inh – human HDAC3 inhibition; recombinant HDAC3, fluorogenic peptide/trypsin coupled, fluorescence; inhibition, % at 8.3 µM; actives 0.15% (n = 320,000); AID 2718; in the data active = inhibition above about 26%, passing the limit was not always enough; inconclusive = no clear call, values can overlap the other calls
NPR1 activator – GC-A (human) enzyme activation; HEK293 GC-A cells, cGMP TR-FRET, EC30 ANP; 0% at EC30 ANP, 100% saturating ANP; activation, % at 10 µM; actives 0.14% (n = 370,000); in the data active = activation above about 40%
ALR H2O2 inh – blocks human ALR sulfhydryl oxidase activity | actives 3.8% (n = 290,000) | inhibition, % (concentration not given with the values) | P55789 | purified ALR, DTT oxidation, H2O2 HRP-luminol luminescence;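 active = mean replicate inhibition above about 79%, with every replicate also reaching it, limit read from the data; inconclusive = only one of the two criteria met; inactive = mean below limit and not every replicate reaching it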
Target sequence (P55789 whole entry, looked up): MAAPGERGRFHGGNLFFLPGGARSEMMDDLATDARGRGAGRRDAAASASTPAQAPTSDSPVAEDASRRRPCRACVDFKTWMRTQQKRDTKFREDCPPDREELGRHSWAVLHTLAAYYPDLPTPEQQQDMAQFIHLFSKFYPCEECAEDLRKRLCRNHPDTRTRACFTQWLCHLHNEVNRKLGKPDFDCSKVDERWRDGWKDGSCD
GC-B act – GC-B (human) receptor activation; activation, % at 10 µM; actives 0.11% (n = 370,000); P20594; HEK293-GC-B cells, CNP EC30, cGMP TR-FRET; 0% at EC30 CNP, 100% saturating CNP; AID 1920062;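 active = activation at 10 µM reaching about 35% in either raw or pattern-adjusted values, limit read from the data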
The depositor's hits bear a star; ? = inconclusive; nt = no result given; ! = not active in a repeat.

SMILES	HDAC3 inh	NPR1 activator	ALR H2O2 inh	GC-B act
Cc1cccc(NC(=O)CSc2nc(-c3ccccc3)c(C#N)c(=O)[nH]2)c1C	-2	4	91*	4
COc1cc(/C=N/NC(=O)C(=O)Nc2ccccn2)ccc1O	?	-5	?	-2
COc1cc(/C=N/NC(=O)CCC(=O)NC2CCCCC2)ccc1C	-2	-1	-8	6
COc1ccc(N2CCN(CC(O)COc3cc(C)cc(C)c3)CC2)cc1 (centres undefined)	6	3	69	1
O=C(O)c1ccc(CSC2CCCCC2)cc1	0	5	nt	4
COC(=O)c1sc(N2C(=O)C(=O)/C(=C(/O)c3ccc(C)cc3)C2c2ccco2)nc1C (centres undefined)	5	nt	92*	nt
O=C(CSc1ccc(F)cc1)N1CCN(S(=O)(=O)c2ccccc2)CC1	-1	-5	nt	-3
CCN(CC)CCCn1c2c(c(SCC(=O)Nc3ccc(OC(F)(F)F)cc3)nc1=O)CCC2	0	2	-395	0
CCN1CCn2c3c(c4cc(C)ccc42)CCCC31 (centres undefined)	1	-2	98*	-7
Cc1nnc(NC(=O)CSc2ccc(-c3ccccn3)nn2)s1	2	nt	0	nt
CN(C)c1ccc(NC(=O)COC(=O)c2ccc3c(c2)OCO3)cc1	33*	-6	22	-2
CC(Sc1ccc2ccccc2n1)C(=O)O (centres undefined)	nt	48*!	nt	29
Cc1ccn2cc(-c3ccc(NS(=O)(=O)c4ccccc4)cc3)nc2c1	nt	-2	nt	-6
Cc1cc(C)c2nc(-c3ccccn3)cc(C(=O)NCc3cc(C)n(C)n3)c2c1	-31	1	-5	1
COc1ccc(CN2C[C@@H](CO)O[C@@H](n3cnc4c(NC5CCC5)ncnc43)C2)cc1	nt	-2	nt	0
N#Cc1c(-c2cccs2)nc(SCC(=O)c2cccs2)[nH]c1=O	5	7	98*	3
C=CCOc1cccc(/C=C\c2nc(O)c([N+](=O)[O-])c(=O)[nH]2)c1	6	-5	74	2
CCOc1ccc(S(=O)(=O)Nc2nc3ccccc3nc2Nc2ccc(N3CCOCC3)cc2)cc1	7	1	93*	7
CCc1noc(C)c1C(=O)Nc1nc2c(C)cccc2s1	2	3	nt	3
N=c1n(CCCOc2ccccc2Cl)c2ccccc2n1CC(N)=O	-2	-25	nt	-12
Cn1c(CNC(=O)CCNC(=O)c2ccccc2F)cc(=O)n(C)c1=O	-1	3	1	8
C[C@@H](NC(=O)/C(C#N)=C/c1ccc(O)c(O)c1)c1ccccc1	7	-1	99*	-1
COc1cccc(CNc2ccc3c(c2)ncn3C(C)C)c1OC	?	-4	92*	-5
Cc1ccc(/C=C/C(=O)Nc2sc3c(c2C#N)CCCC3)o1	4	2	93*	-5
CCOc1ccccc1CN1CCNC(=O)C1CC(=O)N(C)C1CCOCC1 (centres undefined)	-17	1	-26	-1
SMILES	HDAC3 inh	NPR1 activator	ALR H2O2 inh	GC-B act
FC(F)(F)c1cnc(NNC(=S)Nc2ccc(Cl)cc2)c(Cl)c1	3	4	98*	7
CC(=O)c1ccccc1NC(=O)COC(=O)/C=C/c1ccc(C)o1	-3	1	96*	1
O=S1(=O)CC2N=C(N(Cc3ccc(F)cc3Cl)c3ccccc3F)SC2C1 (centres undefined)	2	-12	98*	-3
COc1ccc(S(=O)(=O)Nc2ccccc2C(=O)NCc2cccnc2)cc1OC	-15	4	-1	0
O=C1CSC(=S)N1/N=C/c1cc(Br)ccc1O	4	nt	98*	nt
CC(C)C[C@@]12C(=O)N(c3cccc(F)c3)C(=O)N1[C@H](c1ccc(F)cc1)[C@@H]1C(=O)N(C3CCCCC3)C(=O)[C@@H]12	-3	-10	-4	0
COc1ccc2cc(C(=O)N/N=C/c3sc4ccccc4c3O)ccc2c1	5	-2	7	-13
S=C1NC2(CCCCC2)NN1c1ccccc1	-3	1	98*	-1
CCNC(=O)Nc1ccc2c(c1)C(=O)N(C)[C@H]1CC[C@H](CC(=O)N[C@H](C)c3ccccc3)O[C@@H]1CO2	nt	0	nt	2
Cc1ccc(C)c(-n2c(-c3cccnc3)n[nH]c2=S)c1	10	-1	47	0
Cc1c(Cl)cccc1-c1ccc(CNCc2ccccn2)o1	0	-3	nt	-3
COc1ccc(C(=O)CSC#N)cc1OC	11	4	99*	-9
Cc1ccc(CN2CCSc3ccc(C(=O)NCC4CCCO4)cc32)cc1 (centres undefined)	-19	nt	87*	nt
CCc1c(O)nc(SCC(=O)Nc2nc3ccccc3s2)n(-c2ccccc2)c1=O	5	-5	96*	-1
Cc1cc(C)c(S(=O)(=O)/N=C2/C=C(Sc3ncn[nH]3)C(=O)c3ccccc32)cc1C	40*	-15	-68	-6
Cc1cccc(C)c1OCC(=O)NCC1COc2ccccc2O1 (centres undefined)	4	1	-4	-5
CC(C)c1nnc(NC(=O)c2sc3ccccc3c2Cl)s1	6	2	98*	-1
COc1ccc(S(=O)(=O)N2CCN=C2SCc2cccc(C)c2)cc1	7	-6	-8	0
COc1cc(C)c(C(=O)Oc2cc(C)c(C(=O)O)c(O)c2C)c(O)c1C	3	2	97*	-2
N#C/C(=C\c1ccc(C#N)cc1)C(=O)c1ccccc1	-3	6	93*	3
CCN(CC)S(=O)(=O)c1ccc(Cl)c(NC(=O)CCCCl)c1	0	0	nt	-1
COC(=O)[C@]12C[C@H](CC(=O)NCc3ccc(OC)c(OC)c3)C(=O)N(Cc3ccc4c(c3)OCO4)C1=C[C@H](C(C)C)O[C@@H]2C1CC1	nt	-1	nt	-4
O=C(NCC1CCCO1)C(=O)NCC(c1ccco1)N1CCN(c2ccccc2)CC1 (centres undefined)	-4	-5	98*	2
CCN(CC)c1ccc(/C=N\N2CCN(Cc3ccc(C)cc3)CC2)cc1	-5	10	98*	-3
CCC(C)NC(=O)Nc1ccc(Br)cc1 (centres undefined)	-6	-2	0	-8
Nc1nnc(SCC(=O)OCC(=O)Nc2ccc(Br)cc2)s1	3	-2	99*	3
Cc1nn(C)cc1S(=O)(=O)Nc1ccc(F)c(F)c1	4	4	-1	1
